Results on 28 compounds are retold here after PubChem BioAssay AID430 (Sanford-Burnham Center for Chemical Genomics, 2006).

Molecules are shown by their SMILES. Out of some 63,000 compounds screened, about 1,100 (1.7%) were called active. This is one part of a sample in which actives are shown more often than they occur. Entries with a potency or affinity are not part of this list. A number with no mark means an inactive call. No stated cut-off is given here; in the data, active means cytotoxicity above about 50%; inactive means the rest.

This test in a line: HPDE-C7 pancreatic duct cell viability loss – fluorescence, HTS (AID 430).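 Further: cells exposed to compound for 48 hours before viability readout; 0% = vehicle and 100% = reference cytotoxic drug.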 The settings on record: HPDE-C7 pancreatic duct cells viability, at 10 µM, hits give high values.
As to `O=C(NCCCn1ccnc1)c1cn(-c2ccccc2)nc1-c1ccccc1`, the cytotoxicity was -1.6%.

Take `CCc1nnc(NC(=O)NCN2C(=O)C3C4C=CC(C4)C3C2=O)s1` (stereo not drawn): the cytotoxicity is 3%.

On to `CC(=O)Nc1nonc1NC(C)=O`, for which the cytotoxicity is -3.4%.

On to `CCOC(=O)c1[nH]c(C)c(C(=O)Nc2ccc(C)cc2C)c1C`, for which the cytotoxicity was 51.9% (active).

For `COc1cccc(C2C=C(c3ccc(Br)s3)Nc3ncnn32)c1OC` (stereo not drawn), the cytotoxicity was -9.3%.

With `Fc1ccccc1CSc1ncnc2c1oc1ccccc12`, the cytotoxicity is 5.1%.

Regarding `COc1cc(C2c3c(-c4cc(C)cc(C)c4O)n[nH]c3C(=O)N2CCCO)cc(OC)c1OC` (stereo not drawn), the cytotoxicity is 0.6%.

`CCOC(=O)c1oc2cc(O)c(CC)cc2c(=O)c1-c1ccc2c(c1)OCCO2`: the cytotoxicity was 0.2%.

For the compound `CCCc1[nH]nc2c1C(c1cc(OC)cc(OC)c1)C(C#N)=C(N)O2` (stereo not drawn), the cytotoxicity is -4.3%.

`COc1ccc(NC(=O)C2CCCN(c3c4c(nc5ncnn35)CCC4)C2)cc1` (stereo not drawn): the cytotoxicity was -37.1%.

Consider `CCC1CCCCN1C(=O)COC(=O)c1ccc(S(=O)(=O)N2CCOCC2)cc1` (stereo not drawn), for which the cytotoxicity is -5%.

On to `COc1cc(Cl)ccc1S(=O)(=O)n1nc(C)cc1C`, for which the cytotoxicity is 7.8%.

Take `COc1ccc(C)cc1S(=O)(=O)N(CC(=O)N1CCOCC1)Cc1ccccc1`: the cytotoxicity is -1.7%.

Consider `CCCCCNC(=O)c1ccc2c(=O)n(CC3CCCO3)c(=O)[nH]c2c1` (stereo not drawn), for which the cytotoxicity was -2.3%.

With `N=c1c(C(=O)NCc2ccccc2)cc2c(=O)n3ccccc3nc2n1Cc1ccco1`, the cytotoxicity is 1.8%.

In the case of `COc1ccc(-n2nnc3c(SCC(=O)NCC4CCCO4)ncnc32)cc1` (stereo not drawn), the cytotoxicity is -2.3%.

Regarding `O=C(Nc1ccc(CN2CCOCC2)cc1)c1cc2ccccc2o1`, the cytotoxicity was -0.1%.

For `CCOc1ccc(C2=Nn3c(nnc3-c3ccc(OC)cc3)SC2)cc1`, the cytotoxicity is 45.9%.

As to `CC(Sc1nnc(C2CCCCC2)n1N)C(=O)NCc1ccc2c(c1)OCO2` (stereo not drawn), the cytotoxicity is 0.2%.

With `CCOCCCNC(=O)C(c1ccc(OC)cc1)N(Cc1ccc2c(c1)OCO2)C(=O)CNC(C)=O` (stereo not drawn), the cytotoxicity is -6.5%.

With `Cc1ccc(Nc2cc(C)nn2-c2nc(C)cc(=O)[nH]2)cc1`, the cytotoxicity was 102% (active).

With `c1ccc2oc(SCc3nc4ccccc4s3)nc2c1`, the cytotoxicity is 8.6%.

For `CC(C)(C)NC(=O)CSc1nnc(C2CC2)n1Cc1ccccc1`, the cytotoxicity was -7.8%.

With `CCn1c(CNC(=O)C(C)(C)C)nc2ccccc21`, the cytotoxicity was -1.1%.

For the compound `O=C(O)c1cccc(S(=O)(=O)Nc2ccc3oc(=O)sc3c2)c1`, the cytotoxicity is 1.3%.

In the case of `Cc1ccccc1NC(=O)c1nc[nH]c1C(=O)NCc1ccccc1`, the cytotoxicity was -22.2%.

In the case of `CCOC(=O)C1=C(CSc2nc(C)ccc2C#N)OC(N)=C(C#N)C1c1cccc(OC)c1OC` (stereo not drawn), the cytotoxicity was 59.3% (active).

Consider `CCn1c(COc2ccccc2C)nnc1SCC(=O)N1CCC(C)CC1`, for which the cytotoxicity was -9.2%.
